According to PubChem BioAssay (NCI):
This is part of a sample that, as a whole, favours compounds with a hit. Of some 83,000 tested, about 20% had one in any assay.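 Single-concentration screen, 48 h exposure, 96-well plates. Endpoint: percent growth. Below 10 = active.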 A number with no mark means an inactive call. Activity calls are given as the source filed them.

The molecules below were run on MALME-3M melanoma (assay: NCI-60 one-dose screen, 48 h (100 = growth as untreated, 0 = no growth, -100 = all killed)). Conditions: 10 µM unless noted.
O=C(O)COc1ccc([N+](=O)[O-])cc1Cl showed a growth of 107%. For C=C[C@]1(C)C=C2C(=O)[C@@]3(O)OC[C@@]4(CCCC(C)(C)C43O)C2(O)C(O)C1 (stereo partly drawn), the growth was 5.18% (active). Work on COC(=O)C(C(=O)OC)C(Br)C(Br)C(Br)c1ccccc1 (stereo not drawn) yielded a growth of 101%. In the case of C=CCNCCC#N, the growth is reported as 114%. In the case of O=C1C=C(OCC=C(C(F)(F)F)C(F)(F)F)c2ccccc2C1=O, the growth is reported as -34.8% (active). N#CCc1ncc(-c2ccc(C(F)(F)F)cc2)c(NC2CCCCCC2)n1 gave a growth of 25.7% [100 µM]. Work on C[C@]12CC[C@H]3[C@@H](CC[C@H]4C[C@@H](O)CC[C@@]43C)[C@@H]1CC(=O)C2 yielded a growth of 163%. Work on COC(=O)c1cc(=O)nc(N/N=C/c2ccccc2O)s1 yielded a growth of 82.5%. [N-]=[N+]=Nc1ncc(-c2ccc(C(F)(F)F)cc2)c(NC2CCCCCC2)n1 was tested, and the growth was 62.3% [100 µM]. With NC(CSC(c1ccccc1)(c1ccccc1)c1ccccc1)C(=O)NCC(=O)O (stereo not drawn) the growth was 52.9%. Molecule COc1cc(-c2nc(/C=C3/C(=O)Nc4ccccc43)c3ccccn23)cc(OC)c1OC has a growth of 74.4%. For COc1cc2cn3c4ccc(O)cc4[nH]c(=O)c3c2cc1OC, the growth was 1.16% (active). CCCCCCCCCCCCCCCCNC(=O)Nc1ccc(C)c(NC(=O)NCCCCCCCCCCCCCCCC)c1 gave a growth of 89.8%. Molecule O=C(c1ccccc1)c1ccccc1-c1ccccc1 has a growth of 49.4%. In the case of CN1NC(c2ccccc2)NN(C)C1=O, the growth is reported as 84.8%. Molecule COc1cc2c(c3c1c(=O)c1cccc(F)c1n3C)C=CC(C)(C)O2 has a growth of 75.9%. For NCCCOc1cc2ccccc2cc1C(=O)Nc1ccc(Cl)cc1OC(=O)c1cc2ccccc2cc1OCCCN, the growth was -70.7% (active). Work on O=C(/C=C/c1ccc(Cl)cc1)c1ccc(Cl)cc1 yielded a growth of 91.8%. In the case of CC(=O)O.[In], the growth is reported as 109%. With COC(=O)[C@H](Cc1cn(C)cn1)NC(=O)[C@H](CC(=O)OCc1ccccc1)NC(=O)Nc1cc(C(F)(F)F)cc(C(F)(F)F)c1 the growth was -94.4% [100 µM] (active). In the case of COc1cc([C@@H]2c3cc4c(cc3[C@H](O)[C@H]3COC[C@@H]23)OCO4)cc(OC)c1OC, the growth is reported as 43.3%. For CC(=O)CC(=O)OC/C=C(/C)CCC=C(C)C, the growth was 121%. CC(=O)Nc1ccc(S(=O)(=O)Cl)cc1 gave a growth of 111%. CC(CCN1CCN(CCC(C)CC(C)(C)C)C1CC(C)CC(C)(C)C)CC(C)(C)C (stereo not drawn) showed a growth of 99.2%. Work on C=C(C)C(C(=O)OCC)(C(=O)OCC)C(C)C yielded a growth of 110%. Molecule CSCc1ncc(-c2ccc(C(F)(F)F)cc2)c(NC2CCCCCC2)n1 has a growth of 68.8% [25 µM]. For CCn1cnc(C[C@H](NC(=O)[C@@H](NC(=O)Nc2cc(C(F)(F)F)cc(C(F)(F)F)c2)C(C)C)C(=O)OC)c1, the growth was -90.5% [100 µM] (active). In the case of O=Nc1ccc(O)c2ccccc12, the growth is reported as -58.5% (active). Molecule COC(=O)c1c[n+]([O-])ccc1OC has a growth of 92.1%. For CC#Cc1nc(Nc2cc(C)[nH]n2)c2ccccc2n1, the growth was -45.3% [100 µM] (active). With CC(Br)c1nc2ccccc2cc1C(N)=O (stereo not drawn) the growth was 101%. In the case of COC(=O)[C@H](Cc1cn(C)cn1)NC(=O)[C@@H](NC(=O)Nc1cc(C(F)(F)F)cc(C(F)(F)F)c1)C(C)(C)C, the growth is reported as -86.9% [100 µM] (active). Molecule CCCCCCC(C(=O)OCC)(C(=O)OCC)C1CCCCCC1 has a growth of 108%. In the case of CCCCCCCCCCCCCCCCCCOP(=O)(O)O, the growth is reported as 112%. For CCC(C)CC(N)O (stereo not drawn), the growth was 130%. For CN(C)CCOC(=O)C(C)(C)C, the growth was 105%. CNc1ccc(Nc2ccc(S(=O)(=O)O)cc2)c2c1C(=O)c1ccccc1C2=O was tested, and the growth was 110%. For Cn1c2ccccc2c2ccccc21, the growth was 101%. In the case of NCCCOc1cc(Cl)ccc1NC(=O)c1cc2ccccc2cc1OCCCN, the growth is reported as -4.21% (active).

Each molecule was assayed on MDA-MB-231 breast in the same assay as above. Conditions: 10 µM unless noted.
O=C(O)COc1ccc([N+](=O)[O-])cc1Cl showed a growth of 115%. C=C[C@]1(C)C=C2C(=O)[C@@]3(O)OC[C@@]4(CCCC(C)(C)C43O)C2(O)C(O)C1 (stereo partly drawn) was tested, and the growth was 98.3%. COC(=O)C(C(=O)OC)C(Br)C(Br)C(Br)c1ccccc1 (stereo not drawn) gave a growth of 117%. Work on C=CCNCCC#N yielded a growth of 119%. O=C1C=C(OCC=C(C(F)(F)F)C(F)(F)F)c2ccccc2C1=O was tested, and the growth was 7.59% (active). N#CCc1ncc(-c2ccc(C(F)(F)F)cc2)c(NC2CCCCCC2)n1 was tested, and the growth was 37.4% [100 µM]. For C[C@]12CC[C@H]3[C@@H](CC[C@H]4C[C@@H](O)CC[C@@]43C)[C@@H]1CC(=O)C2, the growth was 112%. In the case of COC(=O)c1cc(=O)nc(N/N=C/c2ccccc2O)s1, the growth is reported as 83.8%. [N-]=[N+]=Nc1ncc(-c2ccc(C(F)(F)F)cc2)c(NC2CCCCCC2)n1 showed a growth of 42.3% [100 µM]. NC(CSC(c1ccccc1)(c1ccccc1)c1ccccc1)C(=O)NCC(=O)O (stereo not drawn) gave a growth of 61.2%. With COc1cc(-c2nc(/C=C3/C(=O)Nc4ccccc43)c3ccccn23)cc(OC)c1OC the growth was 40.7%. With COc1cc2cn3c4ccc(O)cc4[nH]c(=O)c3c2cc1OC the growth was 30.9%. In the case of CCCCCCCCCCCCCCCCNC(=O)Nc1ccc(C)c(NC(=O)NCCCCCCCCCCCCCCCC)c1, the growth is reported as 89.9%. O=C(c1ccccc1)c1ccccc1-c1ccccc1 showed a growth of 42.1%. CN1NC(c2ccccc2)NN(C)C1=O gave a growth of 108%. COc1cc2c(c3c1c(=O)c1cccc(F)c1n3C)C=CC(C)(C)O2 was tested, and the growth was 58.4%. With O=C(/C=C/c1ccc(Cl)cc1)c1ccc(Cl)cc1 the growth was 118%. For CC(=O)O.[In], the growth was 116%. With COC(=O)[C@H](Cc1cn(C)cn1)NC(=O)[C@H](CC(=O)OCc1ccccc1)NC(=O)Nc1cc(C(F)(F)F)cc(C(F)(F)F)c1 the growth was -93% [100 µM] (active). COc1cc([C@@H]2c3cc4c(cc3[C@H](O)[C@H]3COC[C@@H]23)OCO4)cc(OC)c1OC was tested, and the growth was 73.8%. COc1ccc(/C=C2\CCCC3=C2N=C2SC=NN2C3c2ccc(OC)c(OC)c2)cc1OC (stereo not drawn) was tested, and the growth was 55.2%. For CC(=O)CC(=O)OC/C=C(/C)CCC=C(C)C, the growth was 109%. Molecule CC(=O)Nc1ccc(S(=O)(=O)Cl)cc1 has a growth of 118%. In the case of CC(CCN1CCN(CCC(C)CC(C)(C)C)C1CC(C)CC(C)(C)C)CC(C)(C)C (stereo not drawn), the growth is reported as 105%. For C=C(C)C(C(=O)OCC)(C(=O)OCC)C(C)C, the growth was 112%. In the case of CSCc1ncc(-c2ccc(C(F)(F)F)cc2)c(NC2CCCCCC2)n1, the growth is reported as 56.2% [25 µM]. CCn1cnc(C[C@H](NC(=O)[C@@H](NC(=O)Nc2cc(C(F)(F)F)cc(C(F)(F)F)c2)C(C)C)C(=O)OC)c1 was tested, and the growth was -94.2% [100 µM] (active). O=Nc1ccc(O)c2ccccc12 was tested, and the growth was 52.5%. In the case of COC(=O)c1c[n+]([O-])ccc1OC, the growth is reported as 99.4%. With CC#Cc1nc(Nc2cc(C)[nH]n2)c2ccccc2n1 the growth was -34.5% [100 µM] (active). Molecule CC(Br)c1nc2ccccc2cc1C(N)=O (stereo not drawn) has a growth of 118%. With COC(=O)[C@H](Cc1cn(C)cn1)NC(=O)[C@@H](NC(=O)Nc1cc(C(F)(F)F)cc(C(F)(F)F)c1)C(C)(C)C the growth was -89.6% [100 µM] (active). For CCCCCCC(C(=O)OCC)(C(=O)OCC)C1CCCCCC1, the growth was 101%. For CCCCCCCCCCCCCCCCCCOP(=O)(O)O, the growth was 96.6%. For CCC(C)CC(N)O (stereo not drawn), the growth was 116%. In the case of CN(C)CCOC(=O)C(C)(C)C, the growth is reported as 93.9%. With CNc1ccc(Nc2ccc(S(=O)(=O)O)cc2)c2c1C(=O)c1ccccc1C2=O the growth was 111%. Cn1c2ccccc2c2ccccc21 was tested, and the growth was 108%. For NCCCOc1cc(Cl)ccc1NC(=O)c1cc2ccccc2cc1OCCCN, the growth was -65% (active).
